From PubChem BioAssay (NCI)
About 83,000 compounds went through this panel and 20% of them were active in at least one assay; those are over-represented in the sample as a whole.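 Each cell line was grown in a 96-well plate and treated with one concentration of compound for 48 hours. Values below 10 were considered active.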 Values without a mark were called inactive. The source made the active and inactive calls.

tested on: HL-60(TB) leukemia; assay: NCI-60 one-dose screen, 48 h (100 = growth as untreated, 0 = no growth, -100 = all killed); conditions: 10 µM unless noted

Row | SMILES | growth
1 | COc1ccc2c(c1)C(Sc1ccc(F)cc1)c1c(nc(N)c(C#N)c1N)O2 (stereo not given) | 84.9%
2 | O=C(OCCOCCO)N(c1cccc(Br)c1)c1nc(SCCN2CCOCC2)nc2c1cnn2CC(Cl)c1ccc(Br)cc1 (stereo not given) | -46.8% (active)
3 | CN1CCN(Cc2ccc(C(=O)Nc3cccc(Nc4ccc5c(O)cccc5n4)c3)cc2C(F)(F)F)CC1 | -34.1% (active)
4 | O=C(Nc1ccc(-c2ccc3c(c2)NC(=O)/C3=C\c2ccc[nH]2)cc1)Nc1cccc(Cl)c1 | 10.6%
5 | Cc1ccc(C(=O)Nc2cc(-n3ccnc3)cc(C(F)(F)F)c2)cc1-n1cc(-c2cnc3cccnn23)nn1 | 50.5%
6 | N#Cc1ccc(C(=O)NNC(=O)CSc2nc3sc4c(c3c(=O)n2-c2ccc(Cl)cc2)CCCC4)cc1 | 67.2%
7 | COc1c(F)ccc(C(=O)Nc2ccc3nc(NC(=O)C4CCCN(S(=O)(=O)C5CC5)C4)sc3c2)c1F (stereo not given) | 32.4%
8 | N#Cc1c(NC(=O)c2ccc(C(F)(F)F)c(Cl)c2)sc2c1CCC(=O)C2 | -14.4% (active)
9 | O=C1Nc2ccccc2/C1=C/C(=O)c1cc2ccccc2oc1=O | 102%
10 | CCCCSc1nc(Nc2ccc(/C(C)=N/NC(N)=S)cc2)c(C#N)c(-c2ccccc2)n1 | 79.3%
11 | C=C1CCC2C3(C)COC(c4ccc(F)cc4)OC3CCC2(C)C1CC(O)C1=CCOC1=O (stereo not given) | 35.9%
12 | O=C(c1ccc(OCCN2CCOCC2)cc1)C1[C@H](c2ccc(Cl)cc2)[C@@H](c2ccccc2)NC12C(=O)Nc1ccc(Cl)cc12 (stereo not given in full) | -12.7% (active)
13 | N#Cc1c(-c2ccc(Br)cc2)nc2n[nH]c(-c3ccc(Br)cc3)c2c1-c1ccc(F)cc1 | 80.4%
14 | O=C(O)Cn1c(O)c(/C=C2/C=c3cc4c(cc3=NC2=O)OCCO4)sc1=S | 100%
15 | O=C(CCN1C(=O)/C(=C/c2ccc(F)cc2)SC1=S)N1CCOCC1 | 86.4%
16 | CC(C)(C)C(=O)c1c2c(c3ccc4c5ccccc5ccc4n13)C(=O)c1ccccc1C2=O | 94.2%
17 | O=c1onc(-c2cc3ccccc3nc2Cl)n1-c1cccc2ccccc12 | 33.5%
18 | CCNCCCn1c2c(c3cc(OC)c(OC)cc3c1=O)C(=O)c1cc3c(nc1-2)OCO3 | 55.1%
19 | O=C1Nc2cc(Cl)ccc2/C1=C/c1cccc(OCc2ccc(Br)cc2F)c1 | -57.8% (active)
20 | Cc1noc2c(Cc3ccc([N+](=O)[O-])cc3)nn(CC(=O)N/N=C/c3ccc(Cl)cc3)c(=O)c12 | 87.5%

Row | SMILES | growth
21 | Cc1ccc(C(=O)Nc2cc(-n3ccnc3C)cc(C(F)(F)F)c2)cc1C#Cc1cnc2cccnn12 | -28.8% (active)
22 | O=C1CC(Sc2n[nH]c(-c3ccncc3)n2)C(=O)N1c1ccc(Br)cc1 (stereo not given) | 101%
23 | CO[C@H]1CSS[C@@H]1Cn1nc(-c2ccc(Oc3ccccc3)cc2)c2c(N)ncnc21 | 8.96% (active)
24 | C[C@H](Nc1nc(NCCc2ccccc2)nc2ccccc12)c1ccccc1 | -48.2% (active)
25 | COc1ccc(/C=C/c2nc3ccccc3n3c(-c4ccc(Cl)cc4)nnc23)cc1 | 71.8%
26 | CCC(=O)c1cc(C(=O)OC)c2ccc3c4ccccc4ccc3n12 | 103%
27 | O=C(CSc1nnc(-c2ccc(-c3nc4ccc(Cl)cc4[nH]3)cc2)o1)Nc1ccccc1 | 42.1%
28 | N#Cc1c(-c2cccc(Cl)c2Cl)cc(-c2c[nH]c3ccccc23)[nH]c1=O | 62.1%
29 | CC(=O)NNc1ccc2nnc(-c3ccc(Br)cc3)n2n1 | 97.5%
30 | O=C(Cc1ccc2c(c1)CN(C1CCC(=O)NC1=O)C2=O)NCCc1ccccc1 (stereo not given) | -19.2% (active)
31 | COc1ccc(/C=N/N=C(\C)c2ccc3c(c2)Nc2ccccc2S3)cc1O | 34.2%
32 | Cc1cc2nc3c4ccccc4n(CCNCCN(C)C)c3nc2cc1C | -0.721% (active)
33 | Clc1ccc(Nc2nnc(-c3c[nH]c4ccccc34)o2)cc1 | 43.4%
34 | COC(=O)c1cccc(Oc2ccc(NC(=O)Nc3cc(C(F)(F)F)ccc3F)cc2)c1 | 78%
35 | O=C(Cc1c(-c2cccc([N+](=O)[O-])c2)n(-c2ncnc3c2c(-c2ccccc2)c(-c2ccccc2)n3Cc2ccccc2)[nH]c1=O)c1ccc(Cl)c(Cl)c1 | 11.6%
36 | O=C(Nc1nc2ccc([N+](=O)[O-])cc2s1)Nc1cc(Cl)ccc1I | -47.7% (active)
37 | CN(C)CCn1c2ccccc2c2nc3cc(C(F)(F)F)ccc3nc21 | 24.7%
38 | N#Cc1c(NC(=O)c2cccc(C(F)(F)F)c2)sc2c1CCC(O)=C2 | 30%
39 | COc1cc(-c2ccc3ncnc(N4CCc5ccc(Cl)cc54)c3c2)cnc1Cl | -8.13% (active)
40 | CN(C)c1ccnc(CNCCSC2(c3ccc(C(F)(F)F)cc3)c3ccccc3C=Cc3ccccc32)c1 | -34.1% (active)
